Compound activity: PubChem BioAssay, National Center for Advancing Translational Sciences (NCATS)
An excerpt weighted towards active compounds, which were near 7.5% of everything screened.
Giardia FBPA inh-1 – blocks Giardia fructose-bisphosphate aldolase activity; purified Giardia FBPA; Potency, µM (doses to about 59.6 µM), for inactives: at the top dose activity, negative = inhibition, most hits filed as inhibitors; AID 2451; hit rate 0.71% among 290,000; note: potency is the fitted concentration of half-maximal effect; nearly all actives have a fitted effect of over 55% in size
Target sequence (A8B2U2 whole entry, looked up): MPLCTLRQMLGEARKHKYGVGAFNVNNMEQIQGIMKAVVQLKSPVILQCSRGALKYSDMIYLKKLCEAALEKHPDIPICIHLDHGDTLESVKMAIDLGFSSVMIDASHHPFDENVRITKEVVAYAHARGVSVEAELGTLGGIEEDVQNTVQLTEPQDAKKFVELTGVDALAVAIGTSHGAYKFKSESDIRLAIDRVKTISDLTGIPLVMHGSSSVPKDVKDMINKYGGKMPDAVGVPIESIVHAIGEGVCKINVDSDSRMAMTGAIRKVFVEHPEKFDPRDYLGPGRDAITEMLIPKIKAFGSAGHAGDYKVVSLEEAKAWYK
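40 nM FBPA preincubated 10 min at RT with compound (up to 57.5 uM final), then substrate plus GAPDH/TPI/NAD/arsenate coupling and diaphorase/resazurin added. Fluorescence read after 20 min at RT, 525/598 nm.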
HCV inh – blocks hepatitis C virus. hit rate 3.4% among 340,000. Huh7.5.1 HCVcc-Cre infection, luciferase reporter, 44 h. AID 651820. Potency, µM (highest dose often 41.8 µM), for the others: at the highest dose activity change, negative = inhibition, most hits filed as inhibitors; note: potency is the fitted concentration of half-maximal effect
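Luciferase read-out (15 sec integration) after a 15 min room-temperature substrate step quantifies HCVcc-Cre infection. Cells, 1,000 per well, had compound added 4 h post-plating, then virus at ~0.5 moi, and were cultured 44 h.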
Vaccinia mCherry – vaccinia inhibition (mCherry reporter); Vaccinia virus mCherry reporter infection, fluorescence; Potency, µM (highest dose often 36.5 µM), inactives show at the top dose activity change, negative = inhibition, most hits filed as inhibitors; hit rate 0.63% among 310,000; calls by dose curve; tested in A549 cells; note: potency is the fitted concentration of half-maximal effect; nearly all actives have a fitted effect of over 35% in size
VACV Venus inh – inhibitors of vaccinia virus (Venus reporter). Vaccinia virus Venus reporter expression, fluorescence. Potency, µM (series often up to 36.5 µM), for inactives: at the highest dose activity change, negative = inhibition, hits mostly inhibitors. hit rate 0.46% among 330,000; calls by dose curve; tested in A549 cells; note: potency is the fitted concentration of half-maximal effect; nearly all actives have a fitted effect of over 30% in size
HCMV antiviral – blocks human cytomegalovirus replication | HFF cells, HCMV-luciferase reporter, 72 h; active compounds read low | activity change, negative = inhibition, % at 57.5 µM | hit rate 4.5% among 410,000 | AID 1259415; in the data active = activity change below about -60%; inconclusive = no clear call, values can overlap the other calls; inactive = above about -39%
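Two compound doses tested in HFFs infected with HCMV-luciferase, MOI 1 PFU/cell, 72 h at 37C. Lysate luminescence read with OneGlo; data normalized against buffer-only and 10uM Salinomycin inhibitor controls.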
FMDV antiviral – antivirals against foot and mouth disease virus; AID 1159524; Potency, µM (highest dose often 57.9 µM), for the others: at the top dose activity change, negative = inhibition, most hits filed as inhibitors; hit rate 1.2% among 410,000; FMDV antiviral cell-based qHTS; calls by dose curve; tested in HEK293T cells; note: read-out not given here; potency is the fitted concentration of half-maximal effect; nearly all actives have a fitted effect of over 45% in size
Giardia growth – inhibitors of Giardia lamblia growth. shares compounds with Giardia FBPA inh-1. Giardia lamblia trophozoite growth inhibition. Potency, µM (top dose mostly 57.5 µM), without a hit: at the highest dose activity change, negative = inhibition, most hits filed as inhibitors. hit rate 5% among 1,500. AID 2785;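 note: potency is the fitted concentration of half-maximal effect; trophozoites exposed to compound for 48 h at 37 °C; nearly all actives have a fitted effect of over 70% in size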
Mammalian tox – toxic to mammalian cells in Giardia aldolase counter-screen; shares compounds with Giardia FBPA inh-1; mammalian cell viability counter-screen, qHTS; Potency, µM (titrated, usually from 57.5 µM), for inactives: at the top dose viability change, negative = toxicity, hits mostly inhibitors; hit rate 4% among 1,500; AID 2786;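 note: Chinese hamster ovary cells used as mammalian cytotoxicity surrogate; viability measured as cellular ATP by luminescence; potency is the fitted concentration of half-maximal effect; compound exposure lasted 48 h before reading; nearly all actives have a fitted effect of over 60% in size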
Giardia FBPA inh-2 – confirmation of Giardia fructose-bisphosphate aldolase inhibitors | purified Giardia aldolase enzyme activity, qHTS | AID 2787 | Potency, µM (series often up to 57.5 µM), for the others: top-dose activity change, negative = inhibition, actives largely listed as inhibitors | hit rate 5% among 1,500 | shares compounds with Giardia FBPA inh-1; note: potency is the fitted concentration of half-maximal effect; nearly all actives have a fitted effect of over 45% in size
Rabbit FBPA inh – rabbit FBP aldolase inhibition by Giardia aldolase hits; Potency, µM (highest dose often 57.5 µM), inactives show at the highest dose activity, negative = inhibition, actives largely listed as inhibitors; Rabbit muscle FBPA enzyme inhibition, selectivity counter-screen; AID 2794; hit rate 4% among 1,500; shares compounds with Giardia FBPA inh-1; note: potency is the fitted concentration of half-maximal effect; nearly all actives have a fitted effect of over 60% in size
Target sequence (P00883 whole entry, looked up): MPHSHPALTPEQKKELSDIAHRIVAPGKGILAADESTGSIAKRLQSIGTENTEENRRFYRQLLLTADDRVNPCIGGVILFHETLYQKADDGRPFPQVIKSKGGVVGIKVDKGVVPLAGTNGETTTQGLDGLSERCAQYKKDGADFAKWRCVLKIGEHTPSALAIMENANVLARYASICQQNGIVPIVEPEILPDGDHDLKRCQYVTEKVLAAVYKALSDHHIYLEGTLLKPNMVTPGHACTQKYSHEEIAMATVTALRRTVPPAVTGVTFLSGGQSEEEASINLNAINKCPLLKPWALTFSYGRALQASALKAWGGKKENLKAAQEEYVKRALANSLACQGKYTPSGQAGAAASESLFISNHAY
GAPDH coupling – GAPDH inhibition flagged for Giardia aldolase hits; shares compounds with Giardia FBPA inh-1; GAPDH coupling enzyme counterscreen, biochemical, qHTS; Potency, µM (titrated, usually from 57.5 µM), for the others: at the highest dose activity change, negative = inhibition, usual class: inhibitors; hit rate 6% among 1,500; note: potency is the fitted concentration of half-maximal effect; nearly all actives have a fitted effect of over 55% in size
Numbers without * were called inactive; i = inactive; ? = inconclusive; . = no result shown; [ ] = another dose, or the depositor's remark. Unless noted, calls come from the whole dose curve; as a rule, active = well fitted curve in the direction sought with a large enough effect; inconclusive = small, poorly fitted or top-dose-only effect, or another doubt; inactive = no such curve, though single readings can be large; an effect the other way counts as inactive or inconclusive. % is set by controls: 0 for no effect and ±100 for the full control effect.

SMILES | Giardia FBPA inh-1 | HCV inh | Vaccinia mCherry | VACV Venus inh | HCMV antiviral | FMDV antiviral | Giardia growth | Mammalian tox | Giardia FBPA inh-2 | Rabbit FBPA inh | GAPDH coupling
CC(=O)N/C(=C/c1ccccc1)c1ccncc1 | . | . | 12% | -12% | . | . | . | . | . | . | .
COc1cccc(CNC(=O)c2cnc3c(-c4ccc(F)cc4)c(C)nn3c2C)c1 | . | . | i | -1% | 17 | -11% | . | . | . | . | .
C=C(CO)C1Cc2c(ccc3c(=O)c4c(oc23)COc2cc(OC)c(OC)cc2-4)O1 (centres undefined) | 4% | . | . | . | . | . | . | . | . | . | .
Cc1cnc(NC(=O)CN2CCCCC2)s1 | 4.5µM* | -1% | 0% | -11% | 32 | 9% | ? | -6% | 7% | 8% | 17%
CN(C)c1ncnc2c1NC1=C(S2)C(=NCCCC(=O)O)CC(C)(C)C1 | ? | 7% | -14% | 2% | -27 | -24% | -3%[38.3 µM] | -19% | -17% | -12% | -23%
COc1ccccc1-n1c(-c2ccco2)n[nH]c1=S | 14µM* | 8% | i | -2% | -12 | -4% | 3%[10.4 µM] | 6% | -3% | 14% | -8%
O=C(/C=C/c1ccccc1)NC(=S)Nc1ccccc1O | -4% | -21% | ? | -18% | -24 | 3% | . | . | . | . | .
COc1cc(=O)n2c(c1C(=O)NC(C)c1ccco1)CCN(C(=O)c1[nH]c(C)cc1C)CC2 (centres undefined) | . | . | i | -17% | . | -7% | . | . | . | . | .
N#CC1C(=O)NC(=O)CC12CCCCC2 (centres undefined) | . | 10% | i | -8% | 3 | 18% | . | . | . | . | .
CC1(C)CC(NC(=O)c2ccc(Cl)c(Cl)c2)CC(C)(C)N1 | 13% | ? | . | . | 55 | -6% | . | . | . | . | .
Cc1cccc2nc3ccccc3cc12 | . | -25% | -14% | -9% | -24 | 46% | . | . | . | . | .
O=C(NCCc1ccc(Cl)cc1)c1cc(-c2ccccc2)n[nH]1 | . | . | -18% | -25% | -21 | -7% | . | . | . | . | .
Cc1ccc(Cl)cc1Nc1nc(-c2sc(NC(=O)c3cccc(Cl)c3)nc2C)cs1 | 0% | . | . | . | . | . | . | . | . | . | .
C/C(CCC(C)C)=N\NC(=S)NCc1ccccc1 | 16µM* | -4% | . | . | -25 | 13% | 23% | 16% | 8% | 9% | 7%
CCOC(=O)C1=C(COC(=O)CNS(=O)(=O)c2c(F)cc(F)cc2Br)NC(=O)NC1C (centres undefined) | . | 8% | . | . | 0 | -6% | . | . | . | . | .
CCN(CC)C(=O)c1c(C)[nH]c(=S)c(C#N)c1-c1ccco1 | 10µM* | 13% | 10% | 8% | 42 | -12% | 1% | 1% | 5% | -3% | 8%
O=C(Cc1ccccc1)N1CCN(Cc2ccc(F)cc2)CC1 | 28µM* | 3% | . | . | 21 | -11% | 2%[10.4 µM] | 5% | 6% | 18% | 9%
COc1ccccc1-c1n[nH]c(=S)n1N | 16µM* | 4% | i | 0% | 15 | -12% | 12% | -10% | 4% | 6% | 8%
CCCCn1c(N)c(N(CCOC)C(=O)CN2CC=C(c3ccccc3)CC2)c(=O)[nH]c1=O | -2% | 20% | i | -7% | 17 | 0% | . | . | . | . | .
NC(=O)c1cccc2c1-c1ccccc1/C2=N/NC(N)=S | 11µM* | ? | . | . | -5 | -9% | -23% | -28% | -3% | 0% | 9%
O=C(Cc1ccccc1)N1CCN(CCCc2ccccc2)CC1 | 25µM* | 17% | -1% | -11% | 37 | -21% | 50% | 1% | -2% | 8% | 7%
CCCN1CCN(CC(=O)Nc2nnc(C)s2)CC1 | 7.9µM* | 12% | . | . | 38 | 4% | 26% | 1% | -2% | 13% | 4%
Cc1ccc(N2CC(C(=O)NCc3nnnn3-c3ccc(C)c(C)c3)CC2=O)cc1C (centres undefined) | . | . | -14% | -15% | 11 | -15% | . | . | . | . | .
Cc1cc(-c2ccnc(-n3ncc(C(=O)NCC4COCCO4)c3C3CC3)n2)c(C)s1 (centres undefined) | . | . | -9% | -21% | . | 47% | . | . | . | . | .
CCc1nnc(NC(=O)CN2CC(C)OC(C)C2)s1 (centres undefined) | 3.5µM* | 16% | . | . | 8 | 7% | 14%[10.4 µM] | -6% | 3% | 7% | 7%
CC(=O)Nc1ccc2sc(NC(=O)CN3CCOCC3)nc2c1 | 4.5µM* | 13% | i | -11% | -7 | 14% | ? | -17% | 7% | 10% | 0%
